{"source": "PubChem BioAssay (NCI)", "note": "“And” between values parts separate entries of the source, which are not always exact repeats. Equal entries are not always repeated. Compounds without any hit were thinned out: in the full panel of roughly 83,000, 20% have a hit.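 How to read the values: 0–100, growth inhibition (40 = 60% inhibited); 0, no net growth; -100 to 0, cell death (-40 = 40% of starting cells died; -100 = all dead).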 A number with no mark means an inactive call. The source made the active and inactive calls. How the source made its calls: active means growth percent below 10; inactive means the rest."}
{"system": "KM12 colon", "assay": "NCI-60 one-dose screen, 48 h (100 = growth as untreated, 0 = no growth, -100 = all killed)", "conditions": "10 µM unless noted"}
{"smiles": "O=C(CSc1nnc(-c2ccc(-c3nc4ccccc4[nH]3)cc2)o1)Nc1ccc(Br)cc1", "growth": "21.7%"}
{"smiles": "COc1ccc2c(c1)N=c1c-2cc2c(O)[nH]c(=S)n2c1=O", "growth": "42.7%"}
{"smiles": "CN(C(=O)CN1C(=O)/C(=C/c2ccco2)SC1=S)C1CCS(=O)(=O)C1", "note": "(stereo not given)", "growth": "107%"}
{"smiles": "CCOc1ccc2[nH]c(=O)c(C(c3nnnn3CC3CCCO3)N3CCN(Cc4ccccc4)CC3)cc2c1", "note": "(stereo not given)", "growth": "101%"}
{"smiles": "N#CC1=C(c2cccs2)Nc2c(c(-c3ccccc3)nn2-c2ccccc2)C12C(=O)Nc1ccc(Cl)cc12", "note": "(stereo not given)", "growth": "15.3%"}
{"smiles": "COc1ccc(-c2nc3ccccc3n2CC(=O)N=Nc2c(O)[nH]c3ccc(OC)cc23)cc1", "growth": "85%"}
{"smiles": "O=C(NC(=S)N1CCN(c2ncnc3c2cnn3-c2ccccc2)CC1)c1ccc(Br)cc1", "growth": "92.5%"}
{"smiles": "COc1c(B(O)O)cc(F)cc1-c1nc2ccc3[nH]ncc3c2c2c1COCC2", "growth": "70.2%"}
{"smiles": "CC1=C(C(=O)Nc2ccccc2)C(c2cccc(Cl)c2Cl)n2c(nc3ccccc32)N1", "note": "(stereo not given)", "growth": "32.9%"}
{"smiles": "CC(Nc1ncnc2ccc(-c3ccc4oc(N)nc4c3)cc12)c1ccccc1", "note": "(stereo not given)", "growth": "23.6%"}
{"smiles": "CNc1nc2ccccc2n2c(-c3ccc(O)c(O)c3)cnc12", "growth": "-0.402% (active)"}
{"smiles": "COc1cc(/C=C/C(=O)c2cnn(-c3cc(=O)[nH]c4ccc(Br)cc34)c2C)cc(OC)c1OC", "growth": "-42.6% (active)"}
{"smiles": "COc1ccc(/C=C/C(=O)c2ccc(OC)c(S(N)(=O)=O)c2)c(C(F)(F)F)c1", "growth": "6.97% (active)"}
{"smiles": "COc1ccc(S(=O)(=O)Nc2ccc(-c3ccc4c(c3)NC(=O)/C4=C\\c3ccc[nH]3)cc2)cc1OC", "growth": "33.6%"}
{"smiles": "COC(=O)c1ccc(-c2c(-c3ccccc3)c(F)c3oc(C(=O)OC)c(N)c3c2-c2ccccc2)cc1", "growth": "95.6%"}
{"smiles": "O=C(COc1ccc(/C=C2/C(=O)Nc3ccc(Cl)cc32)cc1)Nc1ccc(Br)cc1", "growth": "2.45% (active)"}
{"smiles": "O=C(CSc1nc2ccccc2c(=O)[nH]1)NNC(=O)c1ccccc1Cl", "growth": "101%"}
{"smiles": "COc1ccc2[nH]cc(-c3cc4nc(-c5cn(C)c6ncccc56)cc(N)n4n3)c2c1", "growth": "-66.2% (active)"}
{"smiles": "COc1cc2cc(C(=O)N3C[C@@H](CCl)c4c3cc(OC(=O)N(CCC(=O)N3CCN(C)CC3)C3CCCCC3)c3ccccc43)[nH]c2c(OC)c1OC", "growth": "-39.1% (active)"}
{"smiles": "CC[C@]12C=CCN3CC[C@@]4(c5ccc(OC)cc5N(C)[C@H]4[C@@](O)(C(=O)OC)[C@@H]1OC(=O)CCCC[P+](c1ccc(F)cc1)(c1ccc(F)cc1)c1ccc(F)cc1)[C@@H]32", "growth": "16%"}
{"smiles": "O=C(Nc1nc2ccc([N+](=O)[O-])cc2s1)Nc1ccccc1F", "growth": "13.6%"}
{"smiles": "O=C1C=CC(=CC=C2N(Cc3ccc4ccccc4c3)c3ccccc3N2Cc2ccc3ccccc3c2)C=C1", "growth": "33.8% and 11.2%"}
{"smiles": "O=c1[nH]c2ccccc2cc1COc1ccc(Nc2nccc(-c3ccc(Cl)cc3)n2)cc1", "growth": "99.3%"}
{"smiles": "CC1=C(C(=O)Nc2ccccc2)C(c2ccc3ccccc3c2)n2c(nc3ccccc32)N1", "note": "(stereo not given)", "growth": "69.4%"}
{"smiles": "O=C1CC(c2ccc(I)cc2)OC2C=Cc3ccccc3C12", "note": "(stereo not given)", "growth": "92.9%"}
{"smiles": "COc1ccc(C(=O)/C=C/c2ccc3c(c2)OCCO3)cc1S(N)(=O)=O", "growth": "85.8%"}
{"smiles": "O=C(Cn1c(-c2ccccc2)nc2ccccc21)N=Nc1c(O)[nH]c2ccc(Br)cc12", "growth": "15%"}
{"smiles": "Cn1cc(-c2cc3nc(-c4cn(C)c5ncc(Br)cc45)cc(N)n3n2)c2cc(F)ccc21", "growth": "19.1%"}
{"smiles": "O=C1Nc2ccccc2/C1=C/C(=O)c1cc2ccccc2oc1=O", "growth": "95.9%"}
{"smiles": "CCC(=O)c1c2c(c3ccc4c5ccccc5ccc4n13)C(=O)c1ccccc1C2=O", "growth": "68.9%"}
{"smiles": "COc1ccc(C(=O)NNC(=O)CSc2nc3sc4c(c3c(=O)n2-c2ccc(Cl)cc2)CCCC4)cc1", "growth": "98%"}
{"smiles": "Cc1nc2sccn2c1-c1nnc(SCC(C)C)o1", "growth": "98.1%"}
{"smiles": "COc1ccc([C@H]2C(C(=O)c3ccc(Cl)cc3)C3(N[C@@H]2c2ccccc2)C(=O)Nc2ccccc23)cc1", "note": "(stereo not given in full)", "growth": "15.5%"}
{"smiles": "CN(C)CCCNC(=S)Nc1ccc(/C=C/c2ccc(Cl)cc2)cc1", "growth": "-36.8% (active)"}
{"smiles": "COc1ccc2[nH]c(=O)c(CSc3ccccc3Nc3nccc(-c4ccc(Cl)cc4)n3)cc2c1", "growth": "31.9%"}
